Measurements published in PubChem BioAssay (NCI).
The panel holds about 83,000 compounds, 20% with a hit somewhere; the sample as a whole holds those more often.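 Method: cells in 96-well plates; compound added at one concentration; 48 h incubation; percent growth measured; values under 10 scored active.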 Active and inactive are the calls of the source.

The compounds below were run on HCC-2998 colon (assay: NCI-60 one-dose screen, 48 h (100 = growth as untreated, 0 = no growth, -100 = all killed)). Conditions: 10 µM unless noted.

SMILES | growth
Cc1ccc(NC(=O)c2ccc(CN3CCN(C)CC3)c(C(F)(F)F)c2)cc1Oc1ccc(-c2[nH]nc3ncnc(N)c23)cc1 | 111% (inactive)
COc1ccc([C@H]2c3[nH]c4ccccc4c3C[C@@H]3C(=O)N(C4CCN(Cc5ccccc5)CC4)CC(=O)N23)c(OC)c1 | 78.1% (inactive)
IP(CCCSc1n(Cc2ccc3ccccc3c2)c(-c2ccccc2)c(-c2ccccc2)[n+]1Cc1ccc2ccccc2c1)(c1ccccc1)(c1ccccc1)c1ccccc1 | 24.3% (inactive)
O=C1NC(=O)c2c1c1c3ccccc3ccc1c1[nH]c3ccccc3c21 | 46.1% (inactive)
COc1cc(/C=N/n2cnc3oc(-c4ccccc4)cc3c2=N)cc(CN2CCN(C)CC2)c1O | 108% (inactive)
COC1=C(c2ccccc2)C(=O)C(OC)=C(c2ccccc2)C1=O | 94.4% (inactive)
Cc1ccc(-c2csc(N/N=C/c3nc4ccccc4n3C3CC3)n2)cc1 | 90% (inactive)
CC(C)=CCc1c(O)c(CC=C(C)C)c2c(c1O)C(=O)C1=C[C@@H]3C[C@H]4C(C)(C)O[C@@](C/C=C(\C)C(=O)O)(C3=O)[C@@]14O2 | -87.1% (active)
CN1CCN(c2nc(-c3csc(-c4ccncc4)n3)cc3ccccc23)CC1 | 48.8% (inactive)
CN1C(=O)N(C)C2C1NN=c1s/c(=C\c3ccccn3)c(=O)n12 (configuration not stated) | 104% (inactive)
CC(C)SC1=NC(=C(C(=N1)NC2=ClC=CC=C2)C#N)C3=CC=CC=C3 | 84.1% (inactive)
CC(=O)NC(C)(C)C(=O)N[C@@H](C)C(=O)NC(C)(C)C(=O)N[C@@H](C)C(=O)NC(C)(C)C(=O)N[C@@H](C)C(=O)N[C@@H](CCC(N)=O)C(=O)NC(C)(C)C(=O)N[C@H](C(=O)NC(C)(C)C(=O)NCC(=O)N[C@@H](CC(C)C)C(=O)NC(C)(C)C(=O)N1CCC[C@H]1C(=O)N[C@H](C(=O)NC(C)(C)C(=O)NC(C)(C)C(=O)N[C@@H](CCC(N)=O)C(=O)N[C@@H](CCC(N)=O)C(=O)N[C@H](CO)CC1CCCCC1)C(C)C)C(C)C | 49.9% [5 µM] (inactive)
Clc1ccc(-c2csc(N/N=C/c3nc4ccccc4n3C3CC3)n2)cc1 | 105% (inactive)
O=C(NCCCNc1cc(-c2cn(-c3ccccc3)nc2-c2cccc(O)c2)ccn1)Nc1cc(C(F)(F)F)cc(C(F)(F)F)c1 | 66.8% (inactive)
COc1ccc(-c2ccc3c4c(cccc24)C(=O)N(N2C(=O)c4cccc5cccc(c45)C2=O)C3=O)cc1 | 114% (inactive)
Cc1cc(C(=O)Nc2ccc(SC#N)cc2)c(C)o1 | 107% (inactive)
Oc1ccc(CSc2nnc(-c3cnccn3)o2)c2cccnc12 | 13.2% (inactive)
O=C(O)c1ccc(-n2cc(CNc3ccc(Cl)cc3)c(-c3ccc(F)cc3)n2)cc1 | 112% (inactive)
Cc1cn(-c2cc(NC(=O)c3cncc(C#Cc4cnc5ccc(OCCCS(C)(=O)=O)nn45)c3)cc(C(F)(F)F)c2)cn1 | 17.4% (inactive)
Nc1nc(-c2cccc([N+](=O)[O-])c2)c(N=Nc2cccc(Cl)c2)s1 | 27.2% (inactive)
CC[C@@](C)(NC(=O)C(C)(C)NC(=O)[C@@H](NC(=O)[C@@H]1CCCN1C(=O)C(C)(C)NC(=O)[C@H](CC(C)C)NC(=O)CNC(=O)C(C)(C)NC(=O)[C@@H](NC(=O)C(C)(C)NC(=O)[C@H](CCC(N)=O)NC(=O)[C@H](C)NC(=O)C(C)(C)NC(=O)[C@H](C)NC(=O)C(C)(C)NC(=O)[C@@H]1CCCN1C(=O)C(C)(C)NC(C)=O)C(C)C)C(C)C)C(=O)N[C@@H](CCC(N)=O)C(=O)N[C@@H](CCC(N)=O)C(=O)N[C@H](CO)Cc1ccccc1 | 29.3% [4.25 µM] (inactive)
COc1ccc(-c2nn(-c3ccccc3)cc2/C=C/C(=O)c2ccc(NC(=O)CCCCCCC(=O)NO)cc2)cc1 | 108% (inactive)
Nc1ccc(-c2nnc(SCc3ccc(O)c4ncccc34)o2)cc1 | 14.3% (inactive)
O=C1Nc2ccc(Cl)cc2/C1=C/c1ccc(OCc2ccc(Br)cc2F)cc1 | 112% (inactive)
O=C(CCCCCCN1CC(=O)N2[C@@H](c3cccc(Cl)c3)c3[nH]c4ccccc4c3C[C@H]2C1=O)NO | 72.1% (inactive)
CS(=O)(=O)c1ccc(-c2nn(-c3ccccc3)cc2/C=N/NC(=O)c2ccncc2)cc1 | 102% (inactive)
COc1ccc(-c2nnc(SCc3ccc(O)c4ncccc34)o2)cc1 | 45.2% (inactive)
